Inconclusive results are not listed. Calls of active or inactive are those of the source. Unless noted, the call rests on the fitted dose curve; in most records, active means well fitted curve in the direction sought with a large enough effect; inconclusive means small, poorly fitted or top-dose-only effect, or another doubt; inactive means no such curve, though single readings can be large; an effect the other way counts as inactive or inconclusive.
Key:
[1] = qHTS assay for measurement of the activity of small molecule inhibitors on Zika virus induced Caspase-3 activity in human astrocytoma cells (AID 1224859); further: potency means the concentration at half of the fitted maximal effect
Method in brief: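 A cell-based luminescent caspase-3/7 assay used SNB-19 cells infected with ZIKV (2 FFU/cell) for 6 h following 1 h compound pretreatment.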

[2] = qHTS assay to identify small molecule inhibitors of chordoma cells - UCH-1 (AID 1259355); further: nearly all actives have a fitted effect of over 55% in size
Method in brief: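 Seed 800 cells per well; incubate overnight at 37 C, 5% CO2. Add test compounds (15 concentrations), then the auranofin–topoisomerase-agent combination. Incubate 48hr, add CellTiter-Glo, wait 30min, read luminescence.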

[3] = qHTS assay to identify small molecule inhibitors of chordoma cells - UCH-2 (AID 1259356); further: series mostly up to about 46 µM
[4] = P-glycoprotein substrates identified in KB-8-5-11 adenocarcinoma cell line, qHTS therapeutic library screen (AID 1346987); further: series mostly up to about 44 µM; nearly all actives have a fitted effect of over 65% in size
Method in brief: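 P-gp-mediated resistance screen: KB-8-5-11 cells treated 72 h with compounds in dose-response. CellTiter-Glo viability.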

[5] = Natriuretic polypeptide receptor (hNpr1) antagonism - Pilot counterscreen GloSensor control cell line (AID 1347045; calls by dose curve; further: series mostly up to about 38 µM)
Method in brief: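 This counterscreen uses HEK293 cells expressing the GIP/pGS-40F cGMP biosensor. Compound-treated cells are challenged with 50 uM sodium nitroprusside, and the luciferase signal is compared before and after stimulation.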

[6] = molecular target: Atrial natriuretic peptide receptor 2 (Homo sapiens) (UniProt P20594); assay: Natriuretic polypeptide receptor (hNpr2) antagonism - Pilot subtype selectivity assay (AID 1347050; calls by dose curve; further: potency means the concentration at half of the fitted maximal effect)
Atrial natriuretic peptide receptor 2 (Homo sapiens), sequence (P20594 whole entry, looked up): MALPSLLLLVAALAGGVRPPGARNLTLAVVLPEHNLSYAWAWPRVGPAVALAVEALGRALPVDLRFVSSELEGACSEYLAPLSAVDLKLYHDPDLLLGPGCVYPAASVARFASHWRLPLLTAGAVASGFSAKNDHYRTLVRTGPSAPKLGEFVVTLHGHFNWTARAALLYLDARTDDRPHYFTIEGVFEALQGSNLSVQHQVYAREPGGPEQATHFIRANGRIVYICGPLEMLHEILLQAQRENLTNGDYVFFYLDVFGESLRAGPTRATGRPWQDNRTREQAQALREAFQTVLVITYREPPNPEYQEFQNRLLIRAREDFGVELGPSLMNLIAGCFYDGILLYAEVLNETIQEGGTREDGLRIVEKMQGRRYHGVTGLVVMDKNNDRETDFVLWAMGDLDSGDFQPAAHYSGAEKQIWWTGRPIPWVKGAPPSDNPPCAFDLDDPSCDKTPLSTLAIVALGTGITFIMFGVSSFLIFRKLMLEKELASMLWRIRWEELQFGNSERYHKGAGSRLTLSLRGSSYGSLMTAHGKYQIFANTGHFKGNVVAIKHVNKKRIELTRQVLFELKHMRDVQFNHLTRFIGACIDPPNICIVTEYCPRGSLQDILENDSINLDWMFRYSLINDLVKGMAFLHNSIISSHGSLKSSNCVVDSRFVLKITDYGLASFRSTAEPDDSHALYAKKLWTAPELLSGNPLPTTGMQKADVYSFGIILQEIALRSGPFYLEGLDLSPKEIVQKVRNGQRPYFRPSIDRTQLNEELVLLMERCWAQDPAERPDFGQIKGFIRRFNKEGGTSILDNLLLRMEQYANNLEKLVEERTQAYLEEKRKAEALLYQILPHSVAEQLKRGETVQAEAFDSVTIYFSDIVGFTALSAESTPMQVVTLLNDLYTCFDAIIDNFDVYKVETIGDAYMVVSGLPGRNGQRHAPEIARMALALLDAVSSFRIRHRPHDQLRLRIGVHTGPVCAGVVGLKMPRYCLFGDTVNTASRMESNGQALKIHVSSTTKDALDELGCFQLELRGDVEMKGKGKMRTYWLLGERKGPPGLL
Method in brief: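 Pilot selectivity screen against hNpr2: HEK293 cGMP-sensor cells are treated with LOPAC1280 compounds, then with hNppC peptide at 1 nM final. The cGMP-driven luminescence change over 20 min at room temperature is the read-out.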

[7] = molecular target: Parathyroid hormone/parathyroid hormone-related peptide receptor (Homo sapiens) (UniProt Q03431); assay: qHTS for PTHR1 Agonists: Optimization Screen against the NCGC LOPAC library (AID 1347079);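 further: GloSensor cAMP luminescence in HEK-293 GP2 cells expressing human PTHR1 with IBMX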
Parathyroid hormone/parathyroid hormone-related peptide receptor (Homo sapiens), sequence (Q03431 whole entry, looked up): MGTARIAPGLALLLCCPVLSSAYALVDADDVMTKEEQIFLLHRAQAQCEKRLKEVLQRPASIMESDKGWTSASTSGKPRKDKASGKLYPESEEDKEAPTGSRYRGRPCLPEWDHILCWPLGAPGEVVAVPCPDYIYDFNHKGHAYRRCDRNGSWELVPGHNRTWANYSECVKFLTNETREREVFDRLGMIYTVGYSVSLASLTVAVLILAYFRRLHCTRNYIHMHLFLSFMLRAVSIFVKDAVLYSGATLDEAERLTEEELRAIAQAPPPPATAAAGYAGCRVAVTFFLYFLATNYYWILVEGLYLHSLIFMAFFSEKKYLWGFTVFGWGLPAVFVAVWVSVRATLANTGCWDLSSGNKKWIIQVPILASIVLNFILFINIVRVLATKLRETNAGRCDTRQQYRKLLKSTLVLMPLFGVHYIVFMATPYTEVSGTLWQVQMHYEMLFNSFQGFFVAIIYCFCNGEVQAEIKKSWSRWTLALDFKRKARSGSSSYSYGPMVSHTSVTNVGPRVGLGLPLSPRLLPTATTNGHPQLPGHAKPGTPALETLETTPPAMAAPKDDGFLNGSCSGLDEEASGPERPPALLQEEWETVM
Method in brief: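 Compounds were tested across a qHTS titration. PTHR1-expressing GP2 cells report cAMP rises via GloSensor luminescence after 1 hr compound exposure at 37C with IBMX present.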

[8] = NS1 protein of Zika virus - qHTS assay to identify small molecule inhibitors in human HEK 293 cells (AID 1347053); further: series mostly up to about 46 µM; nearly all actives have a fitted effect of over 55% in size
Method in brief: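 HEK 293 cells, seeded 20 h at 37 C, were pretreated with compound 1 h, then infected with ZIKV MR766 (MOI = 0.5) for 24 h. NS1 was read by TR-FRET with two anti-NS1 antibodies, normalized to uninfected and infected wells.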

[9] = qHTS of pediatric cancer cell lines to identify multiple opportunities for drug repurposing: Primary screen for TC32 cells (AID 1347089); further: nearly all actives have a fitted effect of over 60% in size
Method in brief: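 In the primary qHTS, MIPE compounds were tested at 11 concentrations (0.78 nM to 46 µM) and NPC compounds at 8 (0.59 nM to 46 µM) on TC32 cells for 48 h. CellTiter-Glo luminescence gave viability.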

[10] = qHTS of pediatric cancer cell lines to identify multiple opportunities for drug repurposing: Primary screen for DAOY cells (AID 1347090); further: series mostly up to about 46 µM; nearly all actives have a fitted effect of over 55% in size
Method in brief: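 Cell viability, CellTiter-Glo luminescence; 500-1,000 cells/well, 8- or 11-point titration, 48 h compound exposure at 37 degrees C, 5% CO2. Controls: DMSO neutral, bortezomib 2.3 µM final as positive.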

[11] = qHTS assay for measurement of the activity of small molecule inhibitors on Zika virus induced Caspase-3 activity in human iPSC derived neural progenitor cells (hNPCs) (AID 1224857); further: nearly all actives have a fitted effect of over 65% in size; further: potency means the concentration at half of the fitted maximal effect
Method in brief: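 In medium with heparin 2 ug/ml and cyclopamine 2 uM, hNPCs (350 cells/well) received compound for one hour and then Zika virus at 2 FFU/cell; caspase activity was measured by Caspase-Glo 3/7 luminescence 6 h post-infection.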

[12] = molecular target: T1, Tyrosine-protein phosphatase non-receptor type substrate 1 (Homo sapiens) + Leukocyte surface antigen CD47 (Homo sapiens) (UniProt P78324+Q08722); assay: CD47-SIRPalpha protein protein interaction - LANCE assay qHTS validation (AID 1347057; active means well fitted curve in the direction sought with a large enough effect in the signal ratio, with a control signal flat, not every such curve was filed as active; the % refers to the signal ratio; further: series mostly up to about 38 µM)
T1 sequence (P78324 whole entry, looked up): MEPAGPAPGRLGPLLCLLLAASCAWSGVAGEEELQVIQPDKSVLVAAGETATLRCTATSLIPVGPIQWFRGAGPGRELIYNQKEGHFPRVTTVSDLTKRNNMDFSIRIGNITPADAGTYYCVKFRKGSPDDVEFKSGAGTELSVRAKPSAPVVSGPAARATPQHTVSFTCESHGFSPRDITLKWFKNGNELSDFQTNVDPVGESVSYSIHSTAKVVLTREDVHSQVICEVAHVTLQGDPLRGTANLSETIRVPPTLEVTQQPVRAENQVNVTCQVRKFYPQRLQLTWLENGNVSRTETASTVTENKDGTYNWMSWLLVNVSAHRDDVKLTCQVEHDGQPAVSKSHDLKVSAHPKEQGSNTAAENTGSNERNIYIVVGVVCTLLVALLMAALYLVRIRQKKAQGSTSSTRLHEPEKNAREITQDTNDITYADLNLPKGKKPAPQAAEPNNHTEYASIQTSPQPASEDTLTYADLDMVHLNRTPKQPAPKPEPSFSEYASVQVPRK
T1 sequence (Q08722 whole entry, looked up): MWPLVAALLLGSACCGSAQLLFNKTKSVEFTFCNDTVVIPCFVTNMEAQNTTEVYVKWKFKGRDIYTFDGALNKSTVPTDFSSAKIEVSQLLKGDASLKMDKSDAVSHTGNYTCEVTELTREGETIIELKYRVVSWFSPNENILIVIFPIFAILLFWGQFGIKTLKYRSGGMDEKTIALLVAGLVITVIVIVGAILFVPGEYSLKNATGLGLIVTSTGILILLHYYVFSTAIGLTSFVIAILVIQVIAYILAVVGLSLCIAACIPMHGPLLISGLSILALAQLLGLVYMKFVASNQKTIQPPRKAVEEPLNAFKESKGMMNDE
Method in brief: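 First, His-tagged CD47 and Eu-labelled anti-His antibody met the compound for 30 min; next, site-specifically biotinylated SIRPalpha was added for 30 min; finally streptavidin-APC was added before reading the TR-FRET ratio.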

[13] = molecular target: T1, Tyrosine-protein phosphatase non-receptor type substrate 1 (Homo sapiens) + Leukocyte surface antigen CD47 (Homo sapiens); assay: CD47-SIRPalpha protein protein interaction - HTRF assay qHTS validation (AID 1347058; active means well fitted curve in the direction sought with a large enough effect in the signal ratio, not every such curve was filed as active; the % refers to the signal ratio;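 further: recombinant soluble extracellular CD47 with His tag and biotinylated SIRPalpha domains; series mostly up to about 38 µM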)
Method in brief: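 TR-FRET read (Ch1/Ch2 ratio) of soluble extracellular CD47 and Avi-biotinylated SIRPalpha domains in PBS pH 7.4 with 0.05% IGEPAL; 7-point compound titration. Sequential 30 min room-temperature steps; non-biotinylated SIRPalpha as control inhibitor.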

[14] = molecular target: T1, Tyrosine-protein phosphatase non-receptor type substrate 1 (Homo sapiens) + Leukocyte surface antigen CD47 (Homo sapiens); assay: CD47-SIRPalpha protein protein interaction - Alpha assay qHTS validation (AID 1347059);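 further: bead proximity luminescence from CD47 binding SIRPalpha after compound preincubation with SIRPalpha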
Method in brief: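 Binding is measured by AlphaScreen proximity: Ni-NTA acceptor beads capture His-CD47, streptavidin donor beads capture biotin-SIRPalpha. Each of three additions (SIRPalpha with compound, CD47, beads) incubates 30 min at room temperature protected from light.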

[15] = molecular target: Atrial natriuretic peptide receptor 1 (Homo sapiens) (UniProt P16066); assay: Natriuretic polypeptide receptor (hNpr1) antagonism - Pilot screen (AID 1347049; calls by dose curve;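 further: agonist-evoked cGMP luminescence read 20 min after hNppA addition; series mostly up to about 58 µM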)
Atrial natriuretic peptide receptor 1 (Homo sapiens), sequence (P16066 whole entry, looked up): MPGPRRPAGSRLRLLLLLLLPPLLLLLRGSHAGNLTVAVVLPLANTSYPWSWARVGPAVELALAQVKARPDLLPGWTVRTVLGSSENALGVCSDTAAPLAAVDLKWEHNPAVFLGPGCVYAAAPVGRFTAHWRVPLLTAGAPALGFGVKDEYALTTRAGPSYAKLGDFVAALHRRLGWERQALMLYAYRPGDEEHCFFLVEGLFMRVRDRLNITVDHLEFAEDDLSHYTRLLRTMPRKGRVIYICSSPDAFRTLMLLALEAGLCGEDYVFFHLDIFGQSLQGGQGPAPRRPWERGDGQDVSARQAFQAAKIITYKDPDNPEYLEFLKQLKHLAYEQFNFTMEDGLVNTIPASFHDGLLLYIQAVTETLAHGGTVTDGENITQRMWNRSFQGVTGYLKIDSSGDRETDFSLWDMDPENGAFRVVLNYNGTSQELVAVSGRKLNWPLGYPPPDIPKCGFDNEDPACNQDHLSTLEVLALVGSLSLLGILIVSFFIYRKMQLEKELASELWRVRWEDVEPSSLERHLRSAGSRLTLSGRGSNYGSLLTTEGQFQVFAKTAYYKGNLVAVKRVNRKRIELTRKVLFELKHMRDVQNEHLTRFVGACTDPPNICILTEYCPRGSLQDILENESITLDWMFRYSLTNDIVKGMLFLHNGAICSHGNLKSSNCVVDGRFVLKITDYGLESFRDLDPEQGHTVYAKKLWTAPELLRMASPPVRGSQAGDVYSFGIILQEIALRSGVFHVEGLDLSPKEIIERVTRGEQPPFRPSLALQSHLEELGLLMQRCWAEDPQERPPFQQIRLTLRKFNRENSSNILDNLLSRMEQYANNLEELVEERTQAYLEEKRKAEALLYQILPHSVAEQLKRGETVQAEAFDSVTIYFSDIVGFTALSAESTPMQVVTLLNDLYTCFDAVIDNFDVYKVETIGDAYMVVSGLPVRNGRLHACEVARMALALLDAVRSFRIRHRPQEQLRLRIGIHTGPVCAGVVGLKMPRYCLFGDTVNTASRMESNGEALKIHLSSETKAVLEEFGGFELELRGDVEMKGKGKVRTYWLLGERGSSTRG
Method in brief: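 Readout is cGMP-driven firefly luciferase luminescence in HEK293 cells carrying hNpr1 and a PDE5-domain GloSensor, read before and 20 min after 0.1 nM hNppA stimulation. Cells had 2% substrate reagent for 2 h and test compound for 30 min.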

Measured: Potency

O=C(O)/C=C/C(O)c1ccc(Cl)cc1 (stereo not drawn)
inactive: [1] | [2] | [3] | [4] | [5] | [6] | [7]

CCCOC(=O)c1ccc(O)cc1
inactive: [1] | [2] | [3] | [4] | [8] | [9] | [10]

O=C1NCc2c1c1c3ccccc3[nH]c1c1[nH]c3ccccc3c21
inactive: [11] | [12] | [13] | [14]

C/C(=N\O)c1ccc(OCC(=O)N2CCCCC2)cc1
inactive: [8] | [9] | [10]
active: [11] 15.8 µM

COc1ccc(/C=C/c2nc(NCCCN(C)C)c3ccccc3n2)cc1
inactive: [11] | [8] | [14]

CN(C)[C@@H]1C(=O)C(C(=O)NCN2CCCC2)=C(O)[C@@]2(O)C(=O)C3=C(O)c4c(O)cccc4[C@@](C)(O)C3C[C@@H]12 (stereo partly drawn)
inactive: [1] | [2] | [3] | [4] | [8] | [9] | [10]

O=C(NOCC1CC1)c1cc(Br)c(F)c(F)c1Nc1ccc(I)cc1Cl
inactive: [11] | [8] | [12] | [14]

c1ccc(CCNc2nc(-c3ccccc3)cs2)cc1
inactive: [11] | [9]

N=c1ccn2c(n1)O[C@H]1[C@H](O)[C@@H](CO)O[C@H]12
not listed: [9] | [10] | [11]
inactive: all other assays above

CC1(C)S[C@@H]2[C@H](NC(=O)[C@H](N)c3ccccc3)C(=O)N2[C@H]1C(=O)O
inactive: [11] | [8] | [9] | [10]

COc1ccc(/C=C/C(=O)Nc2ccccc2C(=O)O)cc1OC
active: [1] 7.08 µM | [6] 3.69 µM
inactive: [2] | [3] | [4] | [8] | [12] | [14] | [7]

Cc1ccc2c(n1)Oc1ccc(C(C)C(=O)OCC(=O)N(C)C)cc1C2 (stereo not drawn)
active: [11] 14.1 µM
inactive: [8] | [9] | [10]

CNC(=O)c1c(I)c(NC(=O)CCCCC(=O)Nc2c(I)c(C(=O)O)c(I)c(C(=O)NC)c2I)c(I)c(C(=O)O)c1I
inactive: [11] | [8] | [9] | [10]

Nc1nc2ccc(Cl)cc2n2c(-c3ccccc3)nnc12
inactive: [11] | [12] | [13] | [14]

NS(=O)(=O)c1ccc(-n2nc(C(F)(F)F)cc2-c2ccc(Cl)cc2)cc1
inactive: [11] | [12] | [14]

From PubChem BioAssay (NCATS)
